Source: PubChem BioAssay
This is a sample that favours compounds with a hit; in the whole collection about 3.5% have one here.
MITF inh: MITF inhibitors, primary screen, biochemical, AlphaScreen, human; 650,000 tested, 0.91% active; AlphaScreen MITF homodimerization, bead proximity signal; AID 1259374, 2018; inhibition, % at 2.6 µM; in the data active = inhibition above about 50%
Target sequence (O75030 whole entry, looked up): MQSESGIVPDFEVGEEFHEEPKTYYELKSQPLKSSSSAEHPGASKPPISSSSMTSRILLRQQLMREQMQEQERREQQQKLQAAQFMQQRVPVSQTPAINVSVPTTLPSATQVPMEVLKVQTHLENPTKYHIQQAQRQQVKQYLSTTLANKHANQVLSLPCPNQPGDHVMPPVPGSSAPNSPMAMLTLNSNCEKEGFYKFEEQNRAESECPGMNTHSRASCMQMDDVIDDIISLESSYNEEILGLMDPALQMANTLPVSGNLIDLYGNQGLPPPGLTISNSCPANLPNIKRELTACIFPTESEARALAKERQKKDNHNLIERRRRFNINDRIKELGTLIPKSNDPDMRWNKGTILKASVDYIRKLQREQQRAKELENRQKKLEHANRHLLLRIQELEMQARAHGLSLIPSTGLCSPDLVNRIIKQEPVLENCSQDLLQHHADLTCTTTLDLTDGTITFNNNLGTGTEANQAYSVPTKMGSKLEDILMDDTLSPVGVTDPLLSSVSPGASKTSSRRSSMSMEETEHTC
FBW7 act: FBW7 E3 ligase activators, primary screen, biochemical, AlphaScreen, human. AlphaScreen FBW7–phospho-cyclin E peptide binding, activator screen. normalized activity (activation), % at 26.1 µM. 650,000 tested, 0.13% active. AID 1259310, 2017; in the data active = normalized activity above about 1.9%;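 note: purified mutant Fbw7 with reduced substrate affinity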
TEAD-YAP block: TEAD-YAP interaction inhibition, primary screen, TEAD-YAP interaction inhibitor project, luminescence, HEK-TIYL cells | 640,000 tested, 1.4% active | TEAD-Gal4/YAP UAS-luciferase luminescence | inhibition, % at 9.12 µM; in the data active = inhibition above about 32%
GPR151 activ: activators of human GPR151, primary screen, cell-based, PathHunter beta-arrestin, luminescence; AID 1508602, 2020; PathHunter beta-arrestin GPR151 cells; G-protein coupled receptor 151 (Homo sapiens), Q8TDV0; activation, % at 11.2 µM; 650,000 tested, 1% active; in the data active = activation above about 4.9%
Hits are given with their value.

How did Cc1ccc(-c2ncn(-c3ccc(Nc4nccc(-c5cncc(N6CCOCC6)c5)n4)cc3)n2)cn1 do in these assays?
MITF inh: inactive; FBW7 act: inactive; TEAD-YAP block: inactive; GPR151 activ: inactive

How did Cc1ncc(CO)c(/C=N/Nc2ccc3ccccc3n2)c1O do in these assays?
MITF inh: inactive; FBW7 act: inactive; TEAD-YAP block: 52; GPR151 activ: inactive

Results for CNC(=O)c1ccccc1Nc1cc(NC(=O)CCc2ccccc2)ncc1C(F)(F)F ?
MITF inh: inactive; FBW7 act: inactive; TEAD-YAP block: 64; GPR151 activ: inactive

Results for COc1cc(OC)c(OC)cc1/C=N\NC(=O)c1cc(O)c(O)c(O)c1 ?
MITF inh: 66; FBW7 act: inactive; TEAD-YAP block: inactive; GPR151 activ: inactive

What do the screens show for `Cc1nc(C(=O)N2CCCC(c3nc(-c4ccncc4)ncc3-c3ccccc3)C2)cs1` (configuration not stated)?
MITF inh: inactive; FBW7 act: inactive; TEAD-YAP block: 54; GPR151 activ: inactive

What do the screens show for `Cc1ccc(-c2ncn(-c3ccc(Nc4nccc(-c5ccc(Cl)nc5)n4)cc3)n2)cn1`?
MITF inh: inactive; FBW7 act: inactive; TEAD-YAP block: inactive; GPR151 activ: inactive

How did Cc1sc2ncnc(NCCc3ccc4c(c3)OCCO4)c2c1C do in these assays?
MITF inh: inactive; FBW7 act: inactive; TEAD-YAP block: 57; GPR151 activ: inactive

How did CC(=O)c1ccc(NC(=O)c2scc3c2CCCC3)cc1 do in these assays?
MITF inh: inactive; FBW7 act: inactive; TEAD-YAP block: 72; GPR151 activ: inactive

How did Cc1cc2cc(CNC(=O)C3CCCCC3)ccc2[nH]1 do in these assays?
MITF inh: inactive; FBW7 act: inactive; TEAD-YAP block: inactive; GPR151 activ: inactive

What do the screens show for `Cc1cccc(Cl)c1OCCOCCNC(C)(C)C`?
MITF inh: inactive; FBW7 act: inactive; TEAD-YAP block: inactive; GPR151 activ: inactive

What do the screens show for `O=C(CCc1ccccc1)Nc1ccc(Oc2ccc3c(c2)C(=O)NC3=O)cc1`?
MITF inh: inactive; FBW7 act: inactive; TEAD-YAP block: 52; GPR151 activ: inactive

What do the screens show for `Cc1ccccc1-n1c(O)c(/C=C2\C=CC=N2)c(=O)[nH]c1=O`?
MITF inh: inactive; FBW7 act: inactive; TEAD-YAP block: 57; GPR151 activ: inactive

How did CCN(CC)c1ccc(/C=C(/C#N)C(=O)Nc2ccc(O)cc2)cc1 do in these assays?
MITF inh: inactive; FBW7 act: inactive; TEAD-YAP block: 40; GPR151 activ: inactive

What do the screens show for `Cc1nc(N2CCN(c3ccccn3)CC2)c2c(C)c(C(=O)N3CCCC3)sc2n1`?
MITF inh: inactive; FBW7 act: inactive; TEAD-YAP block: inactive; GPR151 activ: inactive

What do the screens show for `COc1ccc(OC)c(NS(=O)(=O)c2ccc(SC)cc2)c1`?
MITF inh: inactive; FBW7 act: inactive; TEAD-YAP block: 52; GPR151 activ: inactive

Results for O=C(CSc1ncnc2c1oc1ccccc12)Nc1ccc(F)cc1 ?
MITF inh: inactive; FBW7 act: inactive; TEAD-YAP block: inactive; GPR151 activ: inactive

How did CN(C)/C(CBr)=C1/N=C(c2ccccc2)OC1=O do in these assays?
MITF inh: inactive; FBW7 act: inactive; TEAD-YAP block: inactive; GPR151 activ: inactive

Results for CCN1CCN(C2CCN(Cc3cc(OC)c(OC)c(OC)c3)CC2)CC1 ?
MITF inh: inactive; FBW7 act: inactive; TEAD-YAP block: inactive; GPR151 activ: inactive

What do the screens show for `CCOc1ccc(C(=O)NCC(=O)OCC(=O)c2c(C)[nH]c3ccccc23)cc1`?
MITF inh: inactive; FBW7 act: 2.1; TEAD-YAP block: inactive; GPR151 activ: inactive

How did Nc1nccc(-c2ccc3nc(C4COc5ccc(F)cc5C4)[nH]c3c2)n1 (configuration not stated) do in these assays?
MITF inh: inactive; FBW7 act: inactive; TEAD-YAP block: 43; GPR151 activ: inactive

Results for COc1ccc(S(=O)(=O)N2CCN(Cc3ccccc3Br)CC2)cc1 ?
MITF inh: inactive; FBW7 act: inactive; TEAD-YAP block: inactive; GPR151 activ: inactive

Results for O=C(N/N=C/c1ccccn1)c1ccccn1 ?
MITF inh: inactive; FBW7 act: inactive; TEAD-YAP block: inactive; GPR151 activ: inactive

Results for Cc1nn(C)c(C)c1-c1nc(NCCN2CCOCC2)c2ncn(-c3ccsc3)c2n1 ?
MITF inh: inactive; FBW7 act: inactive; TEAD-YAP block: 38; GPR151 activ: inactive
